Inconclusive results are not listed. Where a call stands in place of a potency, no number is given. The source made the active and inactive calls. The call rests on the fitted dose curve; in most records, active means well fitted curve in the direction sought with a large enough effect; inconclusive means small, poorly fitted or top-dose-only effect, or another doubt; inactive means no such curve, though single readings can be large; an effect the other way counts as inactive or inconclusive.
How the values were obtained:
[1] = qHTS of pediatric cancer cell lines to identify multiple opportunities for drug repurposing: Confirmatory screen for Rh18 cells (AID 1347125); further: nearly all actives have a fitted effect of over 55% in size; further: potency means the concentration at half of the fitted maximal effect
Outline: (§1)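 Cells (500-1,000/well) rested 5 h, then received compounds for 48 h; metabolically active cells were measured by CellTiter-Glo luminescence. Final concentrations spanned up to 46 µM (MIPE, 11-point) or 0.59 nM-46 µM (NPC, 8-point) in primary screens, 11-point in follow-ups.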

[2] = qHTS of pediatric cancer cell lines to identify multiple opportunities for drug repurposing: Confirmatory screen for Rh30 cells (AID 1347126); further: nearly all actives have a fitted effect of over 55% in size; further: potency means the concentration at half of the fitted maximal effect
Outline: as §1

[3] = qHTS of pediatric cancer cell lines to identify multiple opportunities for drug repurposing: Confirmatory screen for Saos-2 cells (AID 1347127); further: nearly all actives have a fitted effect of over 60% in size; further: potency means the concentration at half of the fitted maximal effect
Outline: as §1

[4] = qHTS of pediatric cancer cell lines to identify multiple opportunities for drug repurposing: Confirmatory screen for SK-N-SH cells (AID 1347129);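 further: cells exposed to compound for 48 h before viability read; nearly all actives have a fitted effect of over 60% in size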; further: potency means the concentration at half of the fitted maximal effect
Outline: as §1

[5] = system: Zika virus NS2B-NS3 protease; assay: Primary screen GU AMC qHTS for Zika virus inhibitors (AID 1347154); further: nearly all actives have a fitted effect of over 70% in size
Outline: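 Fluorogenic AMC-substrate cleavage by noncovalent NS2B-NS3 protease complex (25 nM, pH 8.0 Tris buffer with Tween 20) followed for 15 minutes at room temperature (~20% conversion). Percent inhibition from ex340/em450 signal change, fitted by 4-parameter Hill equation.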

[6] = system: Zika virus NS2B-NS3 protease (unlinked); assay: Optimization of GU AMC qHTS for Zika virus inhibitors: Unlinked NS2B-NS3 protease assay (AID 1347151); further: series mostly up to about 52 µM; nearly all actives have a fitted effect of over 80% in size
Outline: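 In this qHTS, compounds acted on 25 nM unlinked Zika NS2B–NS3 in pH 8.0 Tris/Tween buffer. Cleavage of an AMC peptide ran 15 min at room temperature, to about 20% conversion.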

SMILES | Potency [1] | Potency [2] | Potency [3] | Potency [4] | Potency [5] | Potency [6]
CC(=O)Oc1cc2c(s1)CCN(C(C(=O)C1CC1)c1ccccc1F)C2 (configuration not stated) | inactive | 2930 nM (active) | inactive | inactive | inactive | 
COc1cc(N2CCC(N3CCN(C)CC3)CC2)ccc1Nc1ncc(Cl)c(Nc2ccccc2S(=O)(=O)C(C)C)n1 | 3290 nM (active) | 737 nM (active) | 1850 nM (active) | 833 nM (active) | inactive | 
CO[C@H]1C[C@@H]2CC[C@@H](C)[C@@](O)(O2)C(=O)C(=O)N2CCCC[C@@H]2C(=O)O[C@H]([C@H](C)C[C@@H]2CC[C@H](OCCO)[C@H](OC)C2)CC(=O)[C@H](C)C=C(C)[C@@H](O)[C@@H](OC)C(=O)[C@H](C)C[C@H](C)C=CC=CC=C1C | inactive | inactive |  | inactive | inactive | 
N[C@@]1(C(=O)O)CS(=O)(=O)[C@H]2[C@H](C(=O)O)[C@H]21 | inactive | inactive | 1310 nM (active) | inactive | inactive | 
CCCCCCCCCCCC1=C(O)C(=O)C=C(O)C1=O | inactive | inactive | inactive |  | inactive | 
OC[C@H]1O[C@@H](n2cnc3c2NC=NC[C@@H]3O)C[C@H]1O | inactive | inactive | inactive | inactive | inactive | 
COc1ncc(-c2ccc3nccc(-c4ccnnc4)c3c2)cc1NS(=O)(=O)c1ccc(F)cc1F | 104 nM (active) | 41.4 nM (active) | 46.5 nM (active) | 187 nM (active) | inactive | 
Cc1nnc(C(C)C)n1C1C[C@H]2CC[C@@H](C1)N2CC[C@H](NC(=O)C1CCC(F)(F)CC1)c1ccccc1 (some centres not stated) | 6570 nM (active) | 9270 nM (active) |  | inactive | inactive | 
O=C(NCc1ccncc1)C12C[C@H]3C[C@@H](C1)CC(c1ccc(Cl)cc1)(C3)C2 | inactive |  | 16500 nM (active) | inactive | inactive | 
NC1=N[C@@]2(c3cc(NC(=O)c4ccc(F)cn4)ccc3F)COC[C@@H]2CS1 | inactive | inactive | inactive | inactive |  | 
O=C(Nc1cccc(Br)c1)c1cccc(S(=O)(=O)N2CCCCCC2)c1 | inactive | inactive | inactive | inactive | inactive | 
CC1(C)O[C@H]2C[C@@H]3[C@H]4CCC5=CC(=O)C=C[C@]5(C)[C@@]4(F)[C@@H](O)C[C@]3(C)[C@]2(C(=O)CO)O1 | inactive | inactive | inactive | inactive | inactive | 
O=C1c2ccccc2-[n+]2ccc3c([nH]c4ccccc43)c21 | 2330 nM (active) | 2930 nM (active) | 928 nM (active) | inactive | inactive | 
O=C(O)c1ccc(-c2c[nH]c3ncc(-c4ccccc4)cc23)cc1C1CCCC1 | inactive | inactive | inactive |  | inactive | 
CCc1ccc(OCc2ccccc2C(=O)Nc2ccc3nc(C)cc(N)c3c2)cc1 | 8270 nM (active) | inactive | 9270 nM (active) | 8330 nM (active) | inactive | 
CC(C)(C(=O)NCC(F)(F)C(F)(F)F)C(=O)N[C@@H]1C(=O)Nc2ccccc2-c2ccccc21 | inactive | inactive | inactive |  | inactive | 
CC[C@]1(O)C[C@@H]2CN(CCc3c([nH]c4ccccc34)[C@@](C(=O)OC)(c3cc4c(cc3OC)N(C=O)[C@@H]3C45CCN4CC=C[C@](CC)([C@H]45)[C@@H](OC(C)=O)[C@]3(O)C(=O)OC)C2)C1 (some centres not stated) | inactive |  | inactive | inactive | inactive | 
Oc1ccc(C2CCN(c3ccnc4ccccc34)CC2)cc1O | inactive |  | inactive | 20900 nM (active) |  | 
COc1ccc(-c2nc(N3CCOCC3)c3sc(CN(C)c4ncc(C(=O)NO)cn4)cc3n2)cn1 | 1170 nM (active) | 4140 nM (active) |  | 5900 nM (active) |  | 
COc1cc2ncnc(Nc3ccc(F)c(Cl)c3)c2cc1OCCCN1CCOCC1 | 38000 nM (active) | 8510 nM (active) |  | 34000 nM (active) |  | 
COc1cccc(-c2cc(=O)c3ccccc3o2)c1N | inactive |  | inactive |  | inactive | inactive
CC1(C)CCC[C@@]2(C)[C@@H]1CC[C@@]1(C)OC(=O)C[C@H]21 | inactive | 18.5 nM (active) | inactive | inactive | inactive | 
CC1(C)S[C@H]2[C@H](NC(=O)[C@@H](N)c3ccc(O)cc3)C(=O)N2[C@@H]1C(=O)O | inactive | inactive | inactive | inactive | inactive | 
Nc1ncnc2c1ncn2[C@@H]1O[C@@H](CO)[C@H](O)[C@H]1O | inactive | inactive | inactive | inactive |  | 
CO[C@H]1C=CC=C(C)C(=O)NC2=CC(=O)C(NCCN(C)C)=C(C[C@@H](C)C[C@H](OC)[C@@H](O)[C@@H](C)C=C(C)[C@@H]1OC(N)=O)C2=O | 1850 nM (active) | 3290 nM (active) | inactive |  |  | 

From PubChem BioAssay (NCATS)
